Laboratory results published in ChEMBL document CHEMBL3988442, “University of Dundee, Small-Polar-MMV Screening Library” (2021).
About 440 (0.52%) of roughly 85,000 compounds showed an effect of 50% or more. Shown is part of a subset that was picked to be rich in strong results.

Assay: In vitro enzyme assay to detect hydrolysis of chlorophenol red-beta-D-[…] directly proportional to the number of Toxoplasma stably expressing beta-galactosidase
Type: functional, organism-based, Toxoplasma gondii
Parameters: scale not given: in the data most compounds retested in dose-response had high values

Compound	Percent Effect (50 µM) [%]	Percent Effect (10 µM) [%]
O=C(COc1ccc2c(c1)CCCC2=O)NCc1ccco1		-0.7551
CSCC(CCO)NC(=O)c1cccc(F)c1Cl (stereo unspecified)		-17.37
CCn1nc(C)c2nc(C)nc(NCCCn3cccn3)c21		20.67
COc1cccc2ccc(CN3CC[C@@H](O)C3)nc12	11.26	
CCNCCCC1CCNCC1	16.42	
CCCn1ncc(-c2ccnc(NC3CC(C)(C)NC(C)(C)C3)n2)c1C		50.73
CNC(=O)CCSc1ccc2c(c1)OCCO2	0.7135	
O=C(CC1CCCC1)NCCc1noc(CO)n1	66.39	
COCc1ccc(C(=O)N2CCN(CCS(C)(=O)=O)CC2)cc1		-0.2262
CC(=O)Nc1ccc(-n2cncn2)nc1	-6.105	
CCN(CC(C)C#N)C(=O)c1sccc1C (stereo unspecified)	16.85	
Cc1n[nH]c(C)c1C(NC(N)=O)c1ccccc1 (stereo unspecified)	2.289	
COc1ccc(F)cc1C(=O)N1CCC(CN)CC1	-0.7009	
COC(=O)c1[nH]cc(-c2ccccc2)c1N	60.81	
Cc1c(Cl)c(C(=O)N2CCCCC2)nn1C	24.41	
CCOc1ccccc1Nc1nc2c(C)nn(C)c2c(=O)n1C		17.23
CCNC(=O)c1nnn(Cc2ccccc2)c1OC		-0.1195
Cc1ccc(C)c(NC(=O)CN2CCC(O)CC2)c1	-4.783	
C=C(C)CNc1nc2nonc2nc1NCCOC	14.38	
CCn1nc(C)cc1C(=O)N1CCNC(=O)C1(C)C	1.148	
COCC(=O)Nc1c[nH]nc1C1CCCNC1 (stereo unspecified)	-10.17	

Compound	Percent Effect (50 µM) [%]	Percent Effect (10 µM) [%]
O=C(CN1CCNCC1)NCCSc1ccc(Cl)cc1	4.461	
CCC(OC)c1n[nH]c(=O)n1Cc1cccc(OC)c1 (stereo unspecified)	-6.855	
CN(C1CCCCC1)S(=O)(=O)NC1CCCCNC1=O (stereo unspecified)	-10.23	
Cc1cccc(OCCCN2CCC(N(C)Cc3noc(C)n3)C2)c1 (stereo unspecified)		19.53
CCn1c(NCc2ccc(OC)cc2)nc2c(C)nn(C)c2c1=O		69.56
CN1CCCC1CCSc1nc(N)c(C#N)cc1C#N (stereo unspecified)	-0.4089	
O=C(Nc1nc2c(s1)CN(C(=O)NCc1cccs1)CC2)C1CC1		2.193
CC[C@H](N)C(=O)N(C)CCOc1cccc(Cl)c1	33.07	
COC(=O)c1ccc(NC(C)=O)cc1	6.6	
C=C(Br)CN1CCN(CCNC(=O)C2CCC2)CC1	-27.84	
CC(C)n1nc2c(cc1=O)CN(c1ncnc3sccc13)CC2		1.477
CCN1CC2(CC1=O)CN(Cc1ccncc1)CCN(C(=O)C(C)C)C2.O=C(O)C(F)(F)F.O=C(O)C(F)(F)F (stereo unspecified)		78.24
NC1CCN(c2ccc(C(F)(F)F)cn2)CC1	7.702	
C[C@@H]1CN(C(=O)c2ccc(=O)[nH]c2)C[C@]1(C)O	3.055	
CNCc1ccc(N)nc1	63.11	
OC1(Cc2ccccc2F)CCNC1 (stereo unspecified)	78.69	
NCCOc1cccc(C(F)(F)F)n1	-9.845	
O=C(NC1CCCSC1)N(CCO)C1CC1 (stereo unspecified)	98.6	
Cc1ccc(C(=O)Nc2c(C(=O)N(C)C)nn(C)c2C)cc1C		61.35
CCCOc1ccc2ccccc2c1CN1CC[C@@]2(O)CCNC[C@H]2C1		3.549
Cc1csc(CNCc2c(C)nn(C)c2N2CCOCC2)n1		-26.69

Compound	Percent Effect (50 µM) [%]	Percent Effect (10 µM) [%]
OCC1COCCN(Cc2ccc(C(F)(F)F)nc2)C1 (stereo unspecified)	17.84	
Cc1cc(F)ccc1N1CCC(N2C[C@@H](C)[C@@](C)(O)C2)CC1		24.01
CN(Cc1ccccn1)Cc1csnn1	13.21	
CCc1nc(NCCCOC)c2c(n1)c(C)nn2C		6.336
Cc1cc(C)n(CC(=O)NCCc2ccc[nH]2)n1	-10.28	
NC(=O)C1CCN(CC(=O)Nc2ccc(F)cc2)CC1	-2.359	
Cc1c(NC(=O)c2cccc(Br)c2)c(C(=O)N(C)C)nn1C		13.13
Cc1cc(CN)nc(N(C)C)n1	87.02	
Cn1cc(CN(C(=O)c2ccc(N)nc2)C2CC2)cn1	96.08	
COc1ccccc1NC(=O)CC#N	50.64	
CNC(=O)C1(N(C)CCc2ccccc2)Cc2ccccc2C1		52.85
N[C@@H]1CCCc2c(F)cc(F)cc21	13.09	
CN1CCCCC1CCC(=O)NCCc1ccncc1 (stereo unspecified)	15.39	
O=C1CCCN1CCCNCc1cccs1	4.585	
Cc1cc(=O)[nH]c(-n2nc(C3CC3)cc2N)n1		28.72
COc1cc(Cl)ccc1CN	12.35	
O[C@@H]1CN(c2nc3ccccc3s2)CC[C@H]1c1ccc2c(c1)OCO2		53.23
N#Cc1ccc(C(=O)NCCCc2csc(N)n2)cn1	3.81	
O=C(Nc1ccncc1)NC1CCN(c2ccccc2OC(F)F)C1 (stereo unspecified)		74.41
